Holding throughout (assay): pooled miR-30 sensor sort-seq; sequence = guide strand
Conditions in all cases: shRNA

For experiment [1], the target named is VNN2.
Experiment [2] has as its target VNN1.
The target of experiment [3] is VN1R2.
In experiment [4] the target is VWA2.
Experiment [5] addresses WDR34.
Experiment [6] concerns the target WDR33.
Experiment [7] concerns the target WDR38.
For experiment [8], the target named is WDR59.
For experiment [9], the target named is WFDC12.
For experiment [10], the target named is XAGE3.
For experiment [11], the target named is YAP1.
For experiment [12], the target named is YARS.
For experiment [13], the target named is XKRX.
Also: reference of the scale not given here.

Take TAAATGACAGCAAAGCTCCTTT: the sensor-assay potency score (higher = more potent) in [1] was 0.246. As for TTTCACTCAGCAACACCTCAGG, the sensor-assay potency score (higher = more potent) in [2] was -0.729. As to TTATTGGATACAAAGCAGGAGA, the sensor-assay potency score (higher = more potent) in experiment [3] is -0.969. TATGGGTAGAGAGAGTCCCTGT had a sensor-assay potency score (higher = more potent) in [2] of -0.516.

TTGACACCTGAAATTCTCCAGG registered a sensor-assay potency score (higher = more potent) in [2] of -0.925.

For the sequence TTATTATTCTTGCTTGTGCTGT, the sensor-assay potency score (higher = more potent) in [2] was -0.405. TAAGTTATTGCTGAATTGCTGG displayed a sensor-assay potency score (higher = more potent) in experiment [1] of 0.0796. In [4], TTTGGTTGAACAGATCCTGAGG yielded a sensor-assay potency score (higher = more potent) of -0.36. On to TTTCTTTGCTTACATGGACTTC, for which the sensor-assay potency score (higher = more potent) in experiment [4] is -1.06. In [5], TTAAGCGTGCTCCAGTCCCCAT displayed a sensor-assay potency score (higher = more potent) of -1.36. Sequence TACATCTCTAACATATTGCAAA yielded a sensor-assay potency score (higher = more potent) in experiment [6] of -1.19. On to ATACTTGAGGGAGAGCTGCAGC, for which the sensor-assay potency score (higher = more potent) in experiment [5] is -0.787.

Sequence TTTCTGGAGATCAAACAGCTGC yielded a sensor-assay potency score (higher = more potent) in [5] of -0.424. TTTCACTCTCCGCACGGCCAGC: in experiment [7], the sensor-assay potency score (higher = more potent) was -1.51.

Regarding ATATTTGACGTCTAGTCTGATC, the sensor-assay potency score (higher = more potent) in experiment [7] is -0.981. The sequence TAGTATATTGTAATGTAGCCAT displayed a sensor-assay potency score (higher = more potent) in experiment [6] of -0.402.

For the sequence TGCTTGATCAAAACTGTGGGTT, in experiment [5], the sensor-assay potency score (higher = more potent) is -0.0783. On to TTTATTTTGCATCCAAGCCTGC, for which the sensor-assay potency score (higher = more potent) in [6] is -0.562. In turn, TAAAGCTAGGATATCGACTATG returned a sensor-assay potency score (higher = more potent) in experiment [8] of -0.97. TAAACTGTCCCTGTGGACCTGG gave a sensor-assay potency score (higher = more potent) in experiment [6] of -0.115. Sequence ATACAGACAAGACACCATCTGC had a sensor-assay potency score (higher = more potent) in experiment [5] of -0.609.

As to ATCTGCTGCTGCTCGGTCCAGT, the sensor-assay potency score (higher = more potent) in experiment [5] was -0.627. Sequence TTGGTGACCCTTCAGGACCCGC displayed a sensor-assay potency score (higher = more potent) in [7] of -1.34. In experiment [8], TTCAGCTCGCTTCTCTCTCAGA yielded a sensor-assay potency score (higher = more potent) of -0.891. In turn, TTGACCATGCGGGAATAGCCGG had a sensor-assay potency score (higher = more potent) in experiment [7] of -1.06. TTCTTGAGCTTGGTGCTCCGTG registered a sensor-assay potency score (higher = more potent) in [5] of -0.384. Sequence TTCACCAGCATCTTGACACGAT gave a sensor-assay potency score (higher = more potent) in experiment [8] of 0.208. Turning to AATTCTTGTTCAGCTCTCGGAT, the sensor-assay potency score (higher = more potent) in experiment [5] is -0.793. Consider TTCAGTTGGATAAGCAGGCTGC, for which, in [7], the sensor-assay potency score (higher = more potent) was -0.0722. In turn, TTAGATTATATCGATCTCGCAT yielded a sensor-assay potency score (higher = more potent) in experiment [6] of 0.262.

As for TACTAGAATTTTATTAGCCAAG, in [8], the sensor-assay potency score (higher = more potent) is -1.53. In turn, TTACTTTTCCATCGTCTTGATT yielded a sensor-assay potency score (higher = more potent) in [8] of -0.978.

TGAGCCTGTGAGCAGCATCTGG displayed a sensor-assay potency score (higher = more potent) in experiment [7] of -1.58. TAACACTGTAACACTGGCCCTG had a sensor-assay potency score (higher = more potent) in [8] of 0.0657. Sequence TAGTCTGATCGGCAGCTCCAGA showed a sensor-assay potency score (higher = more potent) in [7] of -1.14. For TTGACGTCTAGTCTGATCGGCA, the sensor-assay potency score (higher = more potent) in experiment [7] was -0.321. Take TTGAGGACCAGAACTACCTTGT: the sensor-assay potency score (higher = more potent) in experiment [6] is 0.395. With TTTGACGTCTAGTCTGATCGGC, the sensor-assay potency score (higher = more potent) in [7] was determined as 1.06. In turn, TAACCTGCTCCGCAGAACCTGG had a sensor-assay potency score (higher = more potent) in experiment [8] of -1.45. In experiment [7], TGACCGTCTCCACACTCCGTTG came in with a sensor-assay potency score (higher = more potent) of -1.74. For the sequence ATAGACAACACACAAAGCGCAG, the sensor-assay potency score (higher = more potent) in [8] is -1.07.

As to TTGAGGGAGAGCTGCAGCGAAG, the sensor-assay potency score (higher = more potent) in experiment [5] is -1.68. TTTACTTCCTGAAACAACTAAC had a sensor-assay potency score (higher = more potent) in experiment [6] of -1.04. Consider TTTGCTTGATCAAAACTGTGGG, for which the sensor-assay potency score (higher = more potent) in experiment [5] was 0.652. In experiment [7], TTTCCTGTGTTGCAGTCCCAGA gave a sensor-assay potency score (higher = more potent) of -1.04. In experiment [7], TTCTGAGCCTGTGAGCAGCATC had a sensor-assay potency score (higher = more potent) of -1.23.

TAGTATGGTCATTTGAGCCTGA: in experiment [6], the sensor-assay potency score (higher = more potent) was 0.248. For the sequence TTGCTTGATCAAAACTGTGGGT, the sensor-assay potency score (higher = more potent) in experiment [5] is -0.138. The sequence TTGAACTCCAGACAGTAGACAG had a sensor-assay potency score (higher = more potent) in experiment [5] of -1.12. In [9], TGGTCTGTGTGACACTGGGGAG came in with a sensor-assay potency score (higher = more potent) of -1.92. TCTCCTGACCAGGTGCAGGATC: the sensor-assay potency score (higher = more potent) in experiment [10] was -0.873. In experiment [11], TTGGTTGATAGTATCACCTGTA yielded a sensor-assay potency score (higher = more potent) of 0.588. As for TTTTAAATACTCTTCATCCAAA, the sensor-assay potency score (higher = more potent) in experiment [12] was -1.12. In experiment [13], TAGTCATCGTACTTGATCTGGA returned a sensor-assay potency score (higher = more potent) of 0.135. In experiment [13], TTATCTTTGGCTAGATCTCTGT yielded a sensor-assay potency score (higher = more potent) of -0.472. In turn, TTGAACAAACTAAATGCTGTGA returned a sensor-assay potency score (higher = more potent) in experiment [11] of 0.444. In the case of TAGCACAACTCTACCCAGGGGA, the sensor-assay potency score (higher = more potent) in experiment [13] amounted to 0.12. For the sequence TTAAGAAGTATCTCTGACCAGA, the sensor-assay potency score (higher = more potent) in experiment [11] stood at 0.035. Turning to ATCTTCTCTACATACAGGCTGT, in experiment [12], the sensor-assay potency score (higher = more potent) is -0.695. In experiment [12], TAGTGTGTACTCTTTGCTGAGC displayed a sensor-assay potency score (higher = more potent) of -0.796.

For the origin of these results see the OligoGym collection.
